Screening data as filed in PubChem.
USP2a block: qHTS Assay for Inhibitors of Ubiquitin-specific Protease USP2a Using CHOP2 as the Reporter. Potency, µM (doses to about 38.3 µM), without a hit: at the highest dose activity change, negative = inhibition, usual class: inhibitors. 330,000 compounds, 0.01% hits. AID 463254, 2010. USP2 core, Ub-CHOP2 coupled fluorogenic reporter, 485/531. Ubiquitin carboxyl-terminal hydrolase 2 (Homo sapiens), O75604;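 also: potency is read from the fitted curve at half-maximal effect; plate controls were DMSO wells for no effect and full inhibition by NEM control for full effect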
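Cell-free coupled assay: 10nM USP2 core preincubated 30min RT with compound in Tris-HCl pH 8.0/CaCl2/CHAPS buffer, then 25nM Ub-CHOP2 and 25nM reporter substrate; fluorescence (Ex 485/Em 531) read after 60min RT, normalized to NEM inhibition, concentration-response curves fitted.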
D1 ag: Allosteric Agonists of the Human D1 Dopamine Receptor: qHTS; D(1A) dopamine receptor (Homo sapiens), P21728; HEK293 T-REx D1 cells, calcium flux, agonist mode; activation, % at 2 µM; 360,000 compounds, 1% hits; in the data active = activation above about 30%; also: 0% is about no effect
Target sequence (P21728 whole entry, looked up): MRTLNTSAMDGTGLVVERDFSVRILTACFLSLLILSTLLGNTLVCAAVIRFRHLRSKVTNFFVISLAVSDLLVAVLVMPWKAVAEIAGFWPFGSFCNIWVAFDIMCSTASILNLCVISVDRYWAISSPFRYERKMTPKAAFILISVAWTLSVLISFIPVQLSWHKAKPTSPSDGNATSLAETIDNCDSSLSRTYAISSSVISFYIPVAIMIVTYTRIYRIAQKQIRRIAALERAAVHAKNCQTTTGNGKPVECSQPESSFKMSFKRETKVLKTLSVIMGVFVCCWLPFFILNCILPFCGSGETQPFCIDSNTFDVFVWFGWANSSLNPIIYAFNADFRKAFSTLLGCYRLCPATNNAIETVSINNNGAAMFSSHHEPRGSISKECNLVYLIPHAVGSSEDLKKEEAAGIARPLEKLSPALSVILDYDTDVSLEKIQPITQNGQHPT
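Tetracycline-induced HEK293 TREx D1 cells, force-coupled to calcium signalling, were dye-loaded with a no-wash calcium kit. Compound was pin-added after a 10 s baseline. Fluorescence was read kinetically at 1 cycle/s for 180 s, with calcium rises flagged as agonism.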
Eya2 phos inh: qHTS Assay for Inhibitors of the Phosphatase Activity of Eya2; recombinant Eya2, OMFP fluorescence dephosphorylation (OMFP is methylfluorescein phosphate); Potency, µM (top dose mostly 76.9 µM), for the others: top-dose activity, negative = inhibition, actives largely listed as inhibitors; 330,000 compounds, 0.006% hits; AID 488837, 2010; Protein phosphatase EYA2 (Homo sapiens), O00167; also: potency is read from the fitted curve at half-maximal effect; % is scaled to controls: 0 for no effect and ±100 for the full control effect
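Eya2 protein (added as 0.2 uM solution) was preincubated with compound for 10 min at ambient temperature in 50 mM HEPES pH 7.5, 50 mM NaCl, 5 uM MgCl2, 0.05% BSA, 1 mM DTT. OMFP (added at 50 uM) then reacted 10 min; fluorescence read at 485/525 nm.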
D1 antag: Antagonist of Human D 1 Dopamine Receptor: qHTS | activity change, negative = inhibition, % at 10 µM | D(1A) dopamine receptor (Homo sapiens), P21728 | HEK293 TREx D1 cells, calcium flux, dopamine EC80; stronger effect = lower value | 360,000 compounds, 3.2% hits; in the data active = activity change below about -30%; also: % is scaled to controls: 0 for no effect and ±100 for the full control effect
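Kinetic fluorescence of a calcium dye serves as the read-out. D1-expressing Hek293 Trex cells, induced overnight at 30 C, are exposed to compound for 180 s before an EC80 dopamine addition, then read 180 s further.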
GALK inh: qHTS Assay for Inhibitors of Human Galactokinase (GALK); P51570; Purified GALK, Kinase-Glo residual ATP luminescence; Potency, µM (series often up to 57.5 µM), inactives show at the top dose activity change, negative = inhibition, most hits filed as inhibitors; 270,000 compounds, 0.007% hits; AID 1868, 2009; also: potency is read from the fitted curve at half-maximal effect; % is scaled to controls: 0 for no effect and ±100 for the full control effect
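The enzyme phosphorylates galactose (100 uM) using ATP (35 uM); inhibition is detected as higher residual ATP, quantified by bioluminescence after 1 h reaction at room temperature, pH 8.0.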
D1 PAM: Potentiators of Human D1 Dopamine Receptor: qHTS; 360,000 compounds, 0.036% hits; D(1A) dopamine receptor (Homo sapiens), P21728; HEK293 TREx D1 cells, calcium flux, dopamine EC20 potentiation; potentiation, % at 10 µM; in the data active = potentiation above about 30%; also: 0% is about no effect
Numbers without * were called inactive. An excerpt weighted towards active compounds, which were near 3.9% of everything screened. Unless noted, calls follow the shape of the dose curve; as a rule, active = well fitted inhibition curve with a large enough effect; inconclusive = small, poorly fitted or top-dose-only effect, or effect the other way; inactive = flat fitted curve, though single readings scatter.

Results for CCc1ccc(NC(=O)C(C)OC(=O)c2cc(=O)[nH]c3ccc(S(=O)(=O)Nc4ccc(F)cc4)cc23)cc1 (configuration not stated) ?
USP2a block: 3%; D1 ag: 3; Eya2 phos inh: -6%; D1 antag: -37*; GALK inh: 1%; D1 PAM: -12

How did CCC(NC(=O)c1ccc2nc(Cc3ccc(OC)cc3)oc2c1)c1ccncc1 (configuration not stated) do in these assays?
USP2a block: 4%; D1 ag: 21; Eya2 phos inh: -21%; D1 antag: -41*; GALK inh: -4%; D1 PAM: -8

How did Cc1cc(NC(=O)/C=C/c2ccc(F)cc2)n(-c2nc3ccccc3[nH]2)n1 do in these assays?
USP2a block: 2%; D1 ag: 5; Eya2 phos inh: -5%; D1 antag: -36*; GALK inh: 1%; D1 PAM: -8

How did Cc1cc(N2CCN(C(c3ccccc3)c3ccccc3)CC2)n2ncnc2n1 do in these assays?
D1 ag: 5; D1 antag: 8; GALK inh: 0%; D1 PAM: -2

How did CCN(c1ccccc1)S(=O)(=O)c1cccc(C(=O)NCC(c2cccs2)N(C)C)c1 (configuration not stated) do in these assays?
USP2a block: 3%; D1 ag: 4; Eya2 phos inh: -2%; D1 antag: 5; GALK inh: 12%; D1 PAM: 1

Results for O=S(=O)(NCCNS(=O)(=O)c1c(F)cccc1F)c1ccc2c(c1)OCCO2 ?
USP2a block: 3%; D1 ag: -2; Eya2 phos inh: 9%; D1 antag: -24; D1 PAM: 0

What do the screens show for `COc1ccc(CNC(=O)CN(C2CCCCC2)S(C)(=O)=O)cc1`?
USP2a block: 1%; D1 ag: 2; Eya2 phos inh: -6%; D1 antag: -32*; GALK inh: 1%; D1 PAM: -9

Results for COc1ccc(Br)cc1CN1C(=O)NC2(CCCCCC2)C1=O ?
USP2a block: 1%; D1 ag: 31*; Eya2 phos inh: 3%; D1 antag: -33*; GALK inh: -2%

How did COc1ccc2c(c1)[nH]c1c(=O)n(CCN3CCOCC3)cnc12 do in these assays?
USP2a block: 1%; D1 ag: 0; Eya2 phos inh: -2%; D1 antag: 1; GALK inh: 2%; D1 PAM: -3

Results for CCN(CC)C(=O)CSc1nc2c(sc(=S)n2-c2ccc(C)cc2C)c(=O)[nH]1 ?
USP2a block: -6%; D1 ag: 1; Eya2 phos inh: 10%; D1 antag: -41*; D1 PAM: -4

What do the screens show for `CCN(CC)CCSc1nc2ccccc2n1Cc1ccccc1`?
USP2a block: 1%; D1 ag: 11; Eya2 phos inh: 1%; D1 antag: -39*; GALK inh: -7%; D1 PAM: -17

How did CCOc1ccc(CNC(=O)c2ccc(Sc3ccc(Cl)cc3)c(NC(C)=O)c2)cc1 do in these assays?
USP2a block: 4%; D1 ag: -2; Eya2 phos inh: 0%; D1 antag: 20; GALK inh: 2%; D1 PAM: -2

Results for CCC(=O)Nc1ccc2nc(SCc3ccc(C)cc3)sc2c1 ?
D1 ag: 2; D1 antag: -2; D1 PAM: 0

What do the screens show for `Cc1ccc(C(=O)CC2(O)C(=O)N(CCc3ccccc3)c3ccc(Cl)cc32)cc1` (configuration not stated)?
D1 ag: 23; D1 antag: -13; D1 PAM: -3

Results for CCn1cnc2c(Nc3ccc(CC(=O)N=C(N)N)cc3)nc(C#N)nc21 ?
D1 ag: 0; D1 antag: 7; D1 PAM: 5

Results for COCC(=O)NNS(=O)(=O)c1ccccc1[N+](=O)[O-] ?
USP2a block: -1%; D1 ag: 0; Eya2 phos inh: -5%; D1 antag: 7; GALK inh: 1%; D1 PAM: -6

How did Cc1cccc2sc(N(Cc3cccnc3)C(=O)CCS(=O)(=O)c3ccccc3)nc12 do in these assays?
D1 ag: 8; D1 PAM: 4

Results for C/C(=N\Nc1ccc(C#N)cc1[N+](=O)[O-])c1ccc(O)cc1 ?
USP2a block: -1%; D1 ag: 6; Eya2 phos inh: 1%; D1 antag: -43*; GALK inh: 4%; D1 PAM: -4

What do the screens show for `O=C(Cn1cc(SCc2c(F)cccc2Cl)c2ccccc21)N1CCCCC1`?
D1 ag: 3; D1 antag: -4; D1 PAM: -4

Results for CCN1/C(=C\C=C(C(C)=O)C(C)=O)Sc2ccccc21 ?
USP2a block: inconclusive; D1 ag: 80*; Eya2 phos inh: -5%; D1 antag: 12; GALK inh: 0%; D1 PAM: -4

How did CCn1ncc(C2=NOC(C(=O)NCc3ccccc3)C2)c1C (configuration not stated) do in these assays?
USP2a block: -2%; D1 ag: 6; Eya2 phos inh: 3%; D1 antag: -8; GALK inh: 1%; D1 PAM: -10

What do the screens show for `Cc1cc(OCC(=O)Nc2ccc(C(=O)OC3CCCCC3)cc2)ccc1Cl`?
D1 ag: 1; D1 antag: -24; D1 PAM: 0

What do the screens show for `COc1ccc(C)cc1NC(=O)COC(=O)Cc1ccc(-c2ccccc2)cc1`?
USP2a block: 1%; D1 ag: 15; Eya2 phos inh: -9%; D1 antag: -36*; GALK inh: 1%; D1 PAM: 0

What do the screens show for `CCCc1cc(=O)[nH]c(SCC(=O)N(C)CC(=O)Nc2ccc(F)cc2)n1`?
USP2a block: 0%; D1 ag: 0; Eya2 phos inh: 15%; D1 antag: -1; D1 PAM: -3

How did O=C(Nc1cccc2ncccc12)c1ccc([N+](=O)[O-])o1 do in these assays?
USP2a block: -1%; D1 ag: 2; Eya2 phos inh: -14%; D1 antag: -39*; GALK inh: -2%; D1 PAM: -10

How did COc1ccc(-c2ccnc3c2c(=O)n(C)c(=O)n3C)cc1OC do in these assays?
D1 ag: 0; D1 antag: -11; D1 PAM: 0

What do the screens show for `CC(=O)c1cccc(NC(=O)Nc2cc3c(cc2N2CCCC2)n(C)c(=O)n3C)c1`?
D1 ag: 2; D1 antag: 2; D1 PAM: -2

Results for O=S(=O)(c1cccc2ccccc12)N1CCN(c2ccc(Cl)c(Cl)c2)CC1 ?
D1 ag: 0; D1 antag: -21; D1 PAM: -6
